# From PubChem
# CHX counter: Cycloheximide Counterscreen for Small Molecule Inhibitors of Shiga Toxin. max response, %. 12% of 300,000 active. cell reporter, cycloheximide protein synthesis inhibition counterscreen. AID 2314, 2010; in the data active = max response mostly above about 13%, no sharp cut-off; inactive = mostly below about 14%; also: read at 38.3 µM for the half of the compounds with a filed dose; 0% is about no effect
# Shiga toxin inh: A qHTS for Small Molecule Inhibitors of Shiga Toxin; Vero cells, Shiga toxin protein synthesis inhibition reporter; 9.2% of 290,000 active; inhibition, % at 38.7 µM; in the data active = inhibition mostly above about 28%, no sharp cut-off; inactive = mostly below about 43%; also: 0% is about no effect
# Pf growth 48h: Primary qHTS for delayed death inhibitors of the malarial parasite plastid, 48 hour incubation | P. falciparum luciferase growth in erythrocytes, 48 h | Potency, µM (series often up to 28.7 µM), inactives show at the top dose activity change, negative = inhibition, hits mostly inhibitors | 5.9% of 310,000 active | AID 504832, 2011; also: potency is read from the fitted curve at half-maximal effect; % is scaled to controls: 0 for no effect and ±100 for the full control effect
#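 In quantitative HTS format, infected erythrocytes bearing luciferase-reporter parasites were treated for a single generation at 37 C. Luminescence after adding detection reagent served as the growth measure.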
# NS1 inh: qHTS Assay for Inhibitors of Influenza NS1 Protein Function | Potency, µM (doses to about 46.1 µM), for inactives: at the top dose activity, positive = more growth | 0.4% of 270,000 active | AID 2326, 2010; calls by dose curve; also: potency is read from the fitted curve at half-maximal effect; actives are rising curves; nearly all actives have a fitted effect of over 50% in size
#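 Recovery from NS1-induced slow growth read by OD600 in budding yeast switched to galactose assay medium (pH 6.0, -URA) at 1:100 dilution. Compound 23 nl per well; the matching strain lacking NS1 serves as control.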
# Pf growth 96h: Primary qHTS for delayed death inhibitors of the malarial parasite plastid, 96 hour incubation | 6.9% of 320,000 active | Potency, µM (top dose mostly 28.7 µM), for the others: at the top dose activity change, negative = inhibition, actives largely listed as inhibitors | AID 504834, 2011 | P. falciparum luciferase reporter growth, 96 h; also: potency is read from the fitted curve at half-maximal effect; % is scaled to controls: 0 for no effect and ±100 for the full control effect
#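 Plates of compound plus infected erythrocytes (2% hematocrit, 0.05% parasitemia final) incubate 96 hours, 37 C, 5% CO2. Detection reagent added; reduced luminescence from the parasites' luciferase reporter flags inhibition.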
# FBPA Giardia inh: qHTS Assay for Inhibitors of Fructose-1,6-bisphosphate Aldolase from Giardia Lamblia; A8B2U2; purified Giardia FBPA; Potency, µM (top dose mostly 59.6 µM), inactives show at the top dose activity, negative = inhibition, actives largely listed as inhibitors; 0.71% of 290,000 active; AID 2451, 2010; also: potency is read from the fitted curve at half-maximal effect; % is scaled to controls: 0 for no effect and ±100 for the full control effect; nearly all actives have a fitted effect of over 55% in size
# Target sequence (A8B2U2 whole entry, looked up): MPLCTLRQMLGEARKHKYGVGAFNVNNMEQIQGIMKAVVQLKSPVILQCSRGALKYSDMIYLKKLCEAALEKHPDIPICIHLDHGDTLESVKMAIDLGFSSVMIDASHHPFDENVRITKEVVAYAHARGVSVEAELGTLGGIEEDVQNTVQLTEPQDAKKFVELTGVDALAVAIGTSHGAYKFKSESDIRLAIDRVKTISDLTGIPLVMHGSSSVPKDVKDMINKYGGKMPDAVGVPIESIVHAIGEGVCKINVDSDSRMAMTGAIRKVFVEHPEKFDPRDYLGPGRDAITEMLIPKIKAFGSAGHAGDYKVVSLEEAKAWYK
#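 40 nM FBPA preincubated 10 min at RT with compound (up to 57.5 uM final), then substrate plus GAPDH/TPI/NAD/arsenate coupling and diaphorase/resazurin added. Fluorescence read after 20 min at RT, 525/598 nm.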
# Active calls of the source: *; i = inactive; u = inconclusive; x = no result given; [ ] = another dose, or the depositor's remark. Sampled rows, rich in hits. Any-hit rate of the full collection: about 21%. Unless noted, calls follow the shape of the dose curve; as a rule, active = well fitted curve in the direction sought with a large enough effect; inconclusive = small, poorly fitted or top-dose-only effect, or another doubt; inactive = no such curve, though single readings can be large; an effect the other way counts as inactive or inconclusive.
SMILES,CHX counter,Shiga toxin inh,Pf growth 48h,NS1 inh,Pf growth 96h,FBPA Giardia inh
O=C(N/N=C/C=C\c1ccccc1[N+](=O)[O-])c1cc(-c2ccc3ccccc3c2)n[nH]1,11*,25,-61%,6%,15%,-1%
CC(C)=CCC/C(C)=C/CO/N=C1/C[C@@H](O)[C@@H](O)[C@@H]2[C@@H]3C(=O)N(C[C@@H]4CCCO4)C(=O)[C@H]3CC[C@@H]12,x,x,x,x,x,0%[12.9 µM]
c1csc(-c2nnc(-c3ccc(N4CCOCC4)cc3)o2)c1,47*,63*,19%,-20%,-32%,-4%
CCOc1nc(NC(=O)NS(=O)(=O)c2cccc(Cl)c2)nc(-c2ccccc2)n1,-1,0,42%,13%,u,1%
CCOC(=O)c1[nH]c(C(=O)O)c(OC(=O)CC)c1C,-5,-5,u,0%,46%,-2%
CCN1CCN(c2oc(COc3ccc(-c4ccccc4)cc3)nc2C#N)CC1,20*,2,u,x,u,-7%
O=C1CC2(CCN(C(=O)c3ccccc3[N+](=O)[O-])CC2)Oc2ccccc21,x,x,5%,x,-1%,x
Nc1c(SCCC(=O)O)ccc2c1C(=O)c1ccccc1C2=O,21*,36,11%,-38%,50%,0%
CCOC(=O)c1ccc(COC(=O)c2ccc3c(c2)-c2ccccc2C3=O)cc1,-3,-11,51%,6%,79%,-2%
Cc1ccc(C(=O)CNc2ccccc2)cc1,34*,47*,33%,-47%,45%,6%
O=C(/C=C/c1ccccc1[N+](=O)[O-])c1ccc(F)cc1,14,29,u,6%,-3%[5.75 µM],0%
Cn1c(NC2CCCCC2)cc(=O)n(C)c1=O,-2,-11,u,-8%,10µM*,6%
CC(CC(C)(C)C)CP(=O)(O)CC(C)CC(C)(C)C (stereo unspecified),-8,-20,x,x,x,14%
Cc1ccc(/C=N/Nc2ccc(Cl)nn2)cc1,13*,45*,70%,-5%,0%,5%
C/C(=N\NC(=O)c1nn(C)cc1Br)c1ccncc1,55*,92*,35%,-21%,34%,5%
Cc1cc(NC(=O)c2cccc(S(=O)(=O)N3CCC(C)CC3)c2)no1,-2,11,u,-5%,117%,6%
COc1ccccc1NC(=S)N1C2CCC1CC(NC(=O)NC13CC4CC(CC(C4)C1)C3)C2 (stereo unspecified),-4,36,u,16%,4.7µM*,0%
CCOC(=O)C1(Cc2cccc(Cl)c2)CCCN(C(=O)c2ccco2)C1 (stereo unspecified),16,64*,-15%,10%,u,2%
Nc1ccc(CN2CCCCCC2)cc1,6,-1,-19%,5%,-24%,u
COc1ccc(S(=O)(=O)CC(=O)c2cc(C)c(O)c(C)c2)cc1,1,7,-5%,3%,-15%,5%
C/C(=N\Nc1ccc(S(=O)(=O)Nc2ccccc2)cc1[N+](=O)[O-])c1ccncc1,-3,-4,10µM*,3%,u,6%
COc1ccc2c(c1)CC/C(=C/c1ccco1)C2=O,56*,120*,247%,-10%,0%,-7%
CC(C)CN1C(=O)c2ccc(NC(=O)c3ccccc3F)cc2C1=O,8,21,u,-4%,x,-2%
CC(C)(CO)[C@@H](O)C(=O)NCCC(=O)NCCSSCCNC(=O)CCNC(=O)[C@H](O)C(C)(C)CO,x,x,14%,x,14%,x
Cc1ccc(NC(CC(=O)c2ccccc2)C(=O)O)cc1Cl (stereo unspecified),41*,71*,392%,-7%,i,-20%
SMILES,CHX counter,Shiga toxin inh,Pf growth 48h,NS1 inh,Pf growth 96h,FBPA Giardia inh
C[C@H](C[C@H](N)C(=O)O)C(=O)O,-5,-5,x,x,x,14%
Cc1nn(CCCC(=O)NCCc2ccccc2)c(=O)c2nn(-c3ccccc3)c(C)c12,3,5,-19%,-18%,u,x
COc1ccccc1NC(=O)CCC(=O)c1ccc(-c2ccccc2)cc1,11,-5,18%,11%,65%,1%
CCCS(=O)(=O)N1CCC(C(=O)NCCN(C)Cc2ccccc2)CC1,-2,10,18%,-7%,15µM*,5%
O=C(CCl)N1N=C(c2ccco2)CC1c1cccs1 (stereo unspecified),1,-6,12µM*,-20%,u,-6%
O=C(COc1ccc2c(-c3ccccc3)cc(=O)oc2c1)NCCCN1CCOCC1,12*,23,-23%,7%,u,x
Cc1ccc(S(=O)(=O)CCC(=O)Nc2cccc([N+](=O)[O-])c2)cc1,-3,-12,-17%,x,6%,-21%
CN(C)c1ccc(/C=C/c2ccc3ccccc3n2)cc1,-5,-19,-51%,-7%,u,-5%
c1ccc(-c2cnnn2-c2ccccc2)cc1,-2,-3,24%,0%,0.83µM*,7%
COc1cc(CNc2ccc(N3CCN(C(C)=O)CC3)cc2)ccc1OCc1ccc(F)cc1,25*,75*,-16%,2%,u,-14%
COc1ccc(OC)c(NC(=O)CN(Cc2ccc(F)cc2)C2CCCCC2)c1,-4,12,4.7µM*,-10%,u,-10%
CCOC(=O)c1c[nH]c2c(Cl)ccc(Cl)c2c1=O,-3,-5,14%,-7%,-8%,2%
COC(=O)c1c(C)[nH]c(C=Nc2ccc(OC)cc2)c1C,-3,-4,5%,1%,104%,-19%
COC(=O)C1=C(C(=O)c2ccccc2)C(c2ccc(O)c(OC)c2)n2nnnc2N1 (stereo unspecified),-2,-6,0%,-8%,-53%,1%
COc1cc(=O)[nH]c(SCC(=O)Nc2nc3c(s2)CCCC3)n1,1,-3,-1%,2%,3%,-18%
Cc1cc(C)c2nc(NC(=O)C3CC(=O)N(Cc4ccco4)C3)sc2c1 (stereo unspecified),9,-1,19%,x,-10%,0%
O=C(O)C1CSC2(c3ccc(Br)cc3)CCC(=O)N12 (stereo unspecified),-5,-9,0%,10%,6%,12%
COc1c(Br)cc(Br)cc1C(=O)Nc1ccccc1N1CCCC1,9,-11,u,-3%,-22%,4%
